Among the data in PubChem BioAssay are z-score and composite z-score values, retold here.

Assay [1] can be described thus: optical density shifts of acrAB sulA E. coli – strain DRC41, OD650, 48 h, E. coli filamentation inducer project, primary screen (AID 1152).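 Further: E. coli MC1000 strain DRC41 lacking acrAB efflux pump and sulA.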 The following applies: higher = more signal, called active from +8 up or from −8 down.
Assay [2] in a line: probe aLefty1 binding on compound microarray – biochemical, small-molecule microarray, 635/667 nm fluorescence, primary screen (AID 1153).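 Further: score merges spot fluorescence with signal-to-noise ratio from the scanned slide images.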 The following applies: higher = more signal.
A short description of assay [3]: plasmodial surface anion channel blockers, osmotic lysis – cell-based, P. falciparum Indochina, OD700, 1 h, primary screen (AID 1154). The settings on record: P. falciparum Indochina infected RBC osmotic lysis, higher = more signal, called active from +8 up or from −8 down.
Assay [4] can be described thus: plasmodial surface anion channel blockers, osmotic lysis – cell-based, P. falciparum Indochina, OD700, 2 h, primary screen (AID 1155).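 Further: lysis reports solute entry through the parasite surface anion channel PSAC.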 The following applies: P. falciparum Indochina infected erythrocytes, higher = more signal, called active from +8 up or from −8 down.
The nature of assay [5]: changes in parasitized red cell lysis, either direction – P. falciparum Indochina, OD700, 3 h, PSAC antagonist project, primary screen (AID 1156). The following applies: P. falciparum-infected erythrocytes, osmotic lysis, higher = more signal, called active from +8 up or from −8 down.
Assay [6] is described as follows: plasmodial surface anion channel blockers, osmotic lysis – cell-based, P. falciparum Indochina, OD700, 18 h, primary screen (AID 1157). The settings on record: P. falciparum Indochina infected erythrocytes, osmotic lysis OD700, 18 h; higher = more signal, called active from +8 up or from −8 down.
The nature of assay [7]: S6 kinase pathway phospho-S6 level changes – cell-based, A549, cytoblot, luminescence, serum-stimulated, primary screen (AID 1158).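 Further: serum-stimulated A549 lung adenocarcinoma cells; signal is phosphorylated S6 detected by cytoblot immunostaining with HRP secondary.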 The following applies: 5 h, higher = more signal.
Assay [8] concerns the target NADPH oxidase 2 (Homo sapiens) (UniProt P04839). Briefly: compounds shifting NOX2 Amplex Red fluorescence – cell-based, HEK293-NOX2, PMA-stimulated, NOX inhibitor project, primary screen (AID 1159). Further: test concentration not given here. The settings on record: 45 min, higher = more signal, called active from +8 up or from −8 down.
For assay [9], the target named is NADPH oxidase 4 (Homo sapiens) (UniProt Q9NPH5). The experiment in a line: compounds shifting NOX4 Amplex Red fluorescence – cell-based, HEK293-NOX4, tetracycline-induced, NOX inhibitor project, primary screen (AID 1160). The following applies: HEK293-NOX4, Amplex Red H2O2 fluorescence, 45 min; higher = more signal, called active from +8 up or from −8 down.
Chain of NADPH oxidase 4 (Homo sapiens) (Q9NPH5 whole entry, looked up): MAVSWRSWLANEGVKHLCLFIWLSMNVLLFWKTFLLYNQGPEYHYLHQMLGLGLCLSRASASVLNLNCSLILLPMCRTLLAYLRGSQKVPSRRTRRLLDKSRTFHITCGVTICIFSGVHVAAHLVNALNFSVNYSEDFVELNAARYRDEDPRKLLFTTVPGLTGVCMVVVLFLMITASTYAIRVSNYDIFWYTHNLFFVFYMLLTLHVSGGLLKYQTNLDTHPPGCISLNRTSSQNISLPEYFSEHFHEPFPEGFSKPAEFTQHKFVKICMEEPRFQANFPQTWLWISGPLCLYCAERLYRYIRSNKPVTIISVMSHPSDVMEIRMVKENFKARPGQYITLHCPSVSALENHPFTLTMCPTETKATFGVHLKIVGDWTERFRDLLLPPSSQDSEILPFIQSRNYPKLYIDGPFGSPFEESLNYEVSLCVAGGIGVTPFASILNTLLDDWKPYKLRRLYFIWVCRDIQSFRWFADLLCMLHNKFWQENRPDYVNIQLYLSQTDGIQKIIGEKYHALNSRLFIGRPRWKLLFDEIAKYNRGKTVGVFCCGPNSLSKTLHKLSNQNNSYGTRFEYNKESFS
The target of assay [10] is NADPH oxidase 5 (Homo sapiens) (UniProt Q96PH1). The experiment in a line: compounds shifting NOX5 Amplex Red fluorescence – cell-based, HEK293-NOX5, NOX inhibitor project, primary screen (AID 1161). The following applies: HEK293-NOX5, ionomycin, 45 min, higher = more signal.
Chain of NADPH oxidase 5 (Homo sapiens) (Q96PH1 whole entry, looked up): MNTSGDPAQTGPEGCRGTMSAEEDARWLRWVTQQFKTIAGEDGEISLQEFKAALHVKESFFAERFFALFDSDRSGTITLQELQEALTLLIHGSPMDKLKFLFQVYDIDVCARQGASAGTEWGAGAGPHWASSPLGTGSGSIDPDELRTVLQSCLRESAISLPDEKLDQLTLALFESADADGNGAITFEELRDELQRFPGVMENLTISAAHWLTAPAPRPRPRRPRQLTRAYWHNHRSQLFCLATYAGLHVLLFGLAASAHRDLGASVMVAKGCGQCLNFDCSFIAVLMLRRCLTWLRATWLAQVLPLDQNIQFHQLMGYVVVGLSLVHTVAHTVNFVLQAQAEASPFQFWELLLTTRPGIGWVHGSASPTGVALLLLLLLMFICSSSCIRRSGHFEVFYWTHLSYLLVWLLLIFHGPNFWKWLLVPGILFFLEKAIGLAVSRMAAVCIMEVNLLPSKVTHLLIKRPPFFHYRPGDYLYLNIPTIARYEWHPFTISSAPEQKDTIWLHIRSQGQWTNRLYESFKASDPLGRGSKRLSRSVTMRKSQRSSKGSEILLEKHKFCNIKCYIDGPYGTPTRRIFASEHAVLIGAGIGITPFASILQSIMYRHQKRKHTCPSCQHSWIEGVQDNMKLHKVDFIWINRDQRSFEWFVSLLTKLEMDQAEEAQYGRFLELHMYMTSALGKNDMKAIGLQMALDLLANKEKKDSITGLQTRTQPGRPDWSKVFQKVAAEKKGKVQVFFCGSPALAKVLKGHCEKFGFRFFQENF
Assay [11] in a line: compound effects on lung adenocarcinoma cell viability – A549, calcein-AM fluorescence, 48 h, basal, profiling panel (AID 1162). Further: test concentration not given here. The following applies: higher = more signal.
Assay [12] can be described thus: compound effects on differentiated 3T3-L1 adipocyte viability – cell-based, 3T3-L1 adipocytes, calcein-AM fluorescence, 48 h, basal, profiling panel (AID 1163). Further: test concentration not given here. The following applies: 3T3-L1 adipocytes viability, higher = more signal.
Assay [13] in a line: compound effects on hepatocellular carcinoma cell viability – HepG2, calcein-AM fluorescence, 48 h, basal, profiling panel (AID 1164). Further: test concentration not given here. The following applies: higher = more signal.
The nature of assay [14]: compound effects on multiple myeloma cell viability – MM1S, calcein-AM fluorescence, 48 h, basal, profiling panel (AID 1165).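 Further: viability of MM1S multiple myeloma cells under basal unstimulated conditions; test concentration not given here.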 The settings on record: higher = more signal.
Assay [15] in a line: calcein-AM signal in unstimulated myeloma cells – cell-based, calcein-AM fluorescence, 48 h, PK04 Diversity Set, profiling panel (AID 1166).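 Further: cells grown under basal conditions without added stimulus; test concentration not given here.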 The settings on record: RPMI8226 myeloma viability, higher = more signal.
The nature of assay [16]: JC-1 mitochondrial signal, unstimulated HepG2 cells – cell-based, JC-1 fluorescence, 24 h, 100 nL compound, profiling panel (AID 1167). Further: test concentration not given here. The settings on record: HepG2 mitochondrial potential, higher = more signal.
Assay [17] can be described thus: JC-1 mitochondrial signal, unstimulated adipocytes – cell-based, JC-1 fluorescence, 3T3-L1 adipocytes, 24 h, 100 nL compound, profiling panel (AID 1168). Further: test concentration not given here. The following applies: JC-1 mitochondrial fluorescence, higher = more signal, called active from +8 up or from −8 down.
Assay [18] in a line: JC-1 mitochondrial signal, unstimulated myeloma cells – cell-based, JC-1 fluorescence, RPMI8226, 24 h, 100 nL compound, profiling panel (AID 1169). Further: test concentration not given here. The following applies: JC-1 mitochondrial potential fluorescence, higher = more signal.
Assay [19] is described as follows: JC-1 mitochondrial signal, unstimulated MM1S myeloma – cell-based, JC-1 fluorescence, 24 h, 100 nL compound, profiling panel (AID 1170). Further: test concentration not given here. The following applies: MM1S mitochondrial potential, higher = more signal.
The nature of assay [20]: resazurin metabolic signal in A549 cells – cell-based, resazurin fluorescence, 24 h, PK04 Diversity Set, profiling panel (AID 1171). Further: test concentration not given here. The settings on record: A549 viability, higher = more signal, called active from +8 up or from −8 down. Background: Alamar Blue is a resazurin reagent that responds to reducing activity.

The structures appear in SMILES notation. The source made the active and inactive calls.

Chain of NADPH oxidase 2 (Homo sapiens) (P04839 whole entry, looked up): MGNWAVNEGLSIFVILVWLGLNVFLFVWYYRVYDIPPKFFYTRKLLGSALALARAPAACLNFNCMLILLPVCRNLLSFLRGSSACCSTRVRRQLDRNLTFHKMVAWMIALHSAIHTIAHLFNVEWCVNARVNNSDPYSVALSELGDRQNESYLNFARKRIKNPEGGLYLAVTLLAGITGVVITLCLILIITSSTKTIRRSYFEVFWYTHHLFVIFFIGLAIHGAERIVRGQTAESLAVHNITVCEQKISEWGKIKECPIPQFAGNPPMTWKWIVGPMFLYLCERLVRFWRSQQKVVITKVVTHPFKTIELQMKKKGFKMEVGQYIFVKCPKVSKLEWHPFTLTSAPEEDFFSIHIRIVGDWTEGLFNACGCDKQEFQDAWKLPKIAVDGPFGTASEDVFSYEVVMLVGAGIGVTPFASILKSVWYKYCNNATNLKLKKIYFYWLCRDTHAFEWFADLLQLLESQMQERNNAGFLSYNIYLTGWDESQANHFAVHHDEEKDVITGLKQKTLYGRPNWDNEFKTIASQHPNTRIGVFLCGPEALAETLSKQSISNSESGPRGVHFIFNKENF

On to `C=CCN1C(=O)[C@@]2(O[C@@H](CCO)[C@H]([Si](C)(C)c3ccc(OC)cc3)[C@H]2C)c2cc(N3CCOC3=O)ccc21`, for which the z-score in [1] is 0.232 (inactive); in assay [3], 24.6 (active); in [4], 12.6 (active); in [5], 0.28 (inactive); in [6], 2.21 (inactive); in assay [7] it was 0.309. The z-score in assay [8] was -2.41 (inactive); in assay [9], 1.35 (inactive); in [10] it was -1.52; in assay [11], -2.23; in assay [12], 1.33; in [13], -4.75. Moreover, the z-score was -2.77 in [14]; -4.38 in assay [15]; -2.9 in assay [16]; 1.25 (inactive) in assay [17]; -1.08 in assay [18]; -2.3 in assay [19]. Moreover, the z-score in assay [20] is -3.36 (inactive). The compound also showed a composite z-score in [2] of -0.152.

As for `CC(C)C(=C=CC[C@@H](O)c1cccc(OCCO)c1)C[C@@H](O)COCc1ccccc1`, the z-score in [1] is 1.74 (inactive); in [3] it was 12.8 (active); in [4], -0.6 (inactive); in [5], 1.76 (inactive); in assay [6] it was -2.05 (inactive); in [7] it was 3.5. Moreover, the z-score in [8] is -1.19 (inactive); in [9], -1.2 (inactive); in assay [10] it was -2.4; in [11] it was 1.05; in [12], 1.32; in assay [13], 0.512. Further, the z-score is 0.0108 in [14]; 0.442 in assay [15]; 0.427 in assay [16]; 0.686 (inactive) in assay [17]; 0.46 in assay [18]; -0.794 in assay [19]. In addition, the z-score in [20] was 0.151 (inactive). Further, the composite z-score in assay [2] is -0.504.

For `C=C[C@@H](C)[C@@H](OC(=O)Nc1ccc(SC)cc1)c1ccc(OCCO)cc1`, the z-score was -0.707 (inactive) in assay [1]; 29.1 (active) in [3]; 20.2 (active) in assay [4]; 4.42 (inactive) in [5]; 1.9 (inactive) in [6]; 0.241 in assay [7]. Further, the z-score in [8] is -1.21 (inactive); in assay [9] it was -0.0499 (inactive); in [10], -0.431; in assay [11], -0.555; in assay [12] it was 0.248; in assay [13] it was -1.37. The z-score is -1.08 in [14]; -0.425 in [15]; -2.54 in assay [16]; -0.75 (inactive) in [17]; -0.15 in assay [18]; -0.434 in [19]. For the same compound, in assay [20], the z-score was 0.491 (inactive). In assay [2], the composite z-score is -0.156.

Consider `O=C1C2C=CC(C(O)c3cc(C(F)(F)F)cc(C(F)(F)F)c3)N(Nc3ccccc3F)C2C(=O)N1c1ccccc1` (stereo not given), for which the z-score was -2.27 (inactive) in assay [1]; 4.38 (inactive) in assay [3]; 1.93 (inactive) in [4]; -3.51 (inactive) in assay [5]; 2.35 (inactive) in assay [6]; -0.746 in assay [7]. Besides, the z-score in assay [8] was -0.648 (inactive); in assay [9] it was -4.37 (inactive); in assay [10] it was -1.58; in [11], -1.28; in [12], -0.599; in assay [13], -3.36. For the same compound, the z-score was -3.6 in assay [14]; -4.08 in [15]; -3.93 in assay [16]; 0.0394 (inactive) in [17]; -1.11 in assay [18]; -0.964 in [19]. The z-score in assay [20] was -0.648 (inactive). In addition, the composite z-score in [2] is 1.01.

As to `[N-]=[N+]=NCc1ccccc1[C@@H]1OC(c2ccc(OCCCO)cc2)=N[C@]1(Cc1ccccc1)C(=O)NCCN1CCOCC1`, the z-score was 0.745 (inactive) in assay [1]; 18 (active) in assay [3]; 3.55 (inactive) in [4]; 1.97 (inactive) in assay [5]; 1.13 (inactive) in assay [6]; -0.408 in [7]. For the same compound, the z-score in assay [8] was -3.16 (inactive); in [9], 2.14 (inactive); in [10], 0.838; in assay [11], 0.239; in [12], 1.09; in assay [13], 0.91. Further, the z-score is -0.887 in assay [14]; 0.185 in assay [15]; 1.14 in assay [16]; 0.69 (inactive) in [17]; -0.191 in [18]; 0.424 in [19]. For the same compound, the z-score in [20] is 1.26 (inactive). The composite z-score in [2] stood at 0.345.

`CCN(CC)c1ccc(N2CC=CC34O[C@@H]5/C=C\CCC(C)OC(=O)C5[C@H]3C(=O)N(C(C)CO)[C@@H]4C2=O)cc1` (stereo not given in full): the z-score is 1.23 (inactive) in assay [1]; 0.946 (inactive) in assay [3]; -0.227 (inactive) in assay [4]; 0.987 (inactive) in [5]; 0.304 (inactive) in assay [6]; -0.276 in assay [7]. In addition, the z-score was 0.33 (inactive) in assay [8]; -0.619 (inactive) in assay [9]; 1.69 in assay [10]; -0.0588 in assay [11]; -1.03 in assay [12]; 1.48 in [13]. In addition, the z-score is 0.86 in [14]; 0.388 in assay [15]; 1.16 in [16]; 0.0645 (inactive) in [17]; -0.616 in assay [18]; -0.585 in assay [19]. Also, the z-score in assay [20] is -0.0052 (inactive). Besides, in assay [2], the composite z-score is -0.196.

`O=C(O)[C@@H]1C[C@@H]2C(=O)N3CCC[C@H]3C(=O)N2[C@@H]1c1cccc(OCCO)c1`: the z-score in assay [1] is 0.807 (inactive); in assay [3], 2.94 (inactive); in assay [4] it was 0.591 (inactive); in [5] it was -1.77 (inactive); in assay [6] it was 0.35 (inactive); in assay [7], 0.132. Besides, the z-score was 1.29 (inactive) in assay [8]; 0.355 (inactive) in assay [9]; 1.59 in assay [10]; 0.0951 in [11]; 0.717 in [12]; -0.439 in assay [13]. In addition, the z-score is -0.456 in assay [14]; -0.159 in assay [15]; 0.591 in assay [16]; 0.283 (inactive) in assay [17]; 0.817 in assay [18]; 0.718 in assay [19]. Further, the z-score in assay [20] was -0.0326 (inactive). In [2], this compound yielded a composite z-score of 2.57.

With `C=C(COC)C(=O)CC[C@H](OC(=O)c1cccnc1)c1ccc(CO)o1`, the z-score in [1] is -0.471 (inactive); in [3], 0.904 (inactive); in [4] it was 0.0112 (inactive); in assay [5], -0.376 (inactive); in assay [6] it was 0.063 (inactive); in assay [7], -0.262. Further, the z-score is 0.337 (inactive) in assay [8]; -0.159 (inactive) in assay [9]; 0.221 in assay [10]; -0.15 in [11]; -0.266 in assay [12]; -0.53 in [13]. In addition, the z-score was -0.401 in assay [14]; -0.535 in [15]; -0.981 in [16]; -0.492 (inactive) in [17]; 0.541 in [18]; -0.267 in assay [19]. For the same compound, the z-score in [20] is -0.452 (inactive). Besides, the composite z-score in assay [2] is -0.147.

In the case of `NC(=O)[C@H]1[C@@H]2C(=O)O[C@@H](c3ccccc3)[C@@H](c3ccccc3)N2[C@@H](c2ccc(O)cc2)[C@]12C(=O)Nc1ccc(C#CC3=CCCCC3)cc12`, the z-score is -1.35 (inactive) in [1]; 3.07 (inactive) in assay [3]; 1.45 (inactive) in [4]; 0.28 (inactive) in [5]; 1.4 (inactive) in assay [6]; -0.425 in assay [7]. In addition, the z-score was 1.18 (inactive) in assay [8]; 0.425 (inactive) in [9]; 0.563 in assay [10]; -1.8 in assay [11]; 0.741 in assay [12]; -3.91 in assay [13]. Moreover, the z-score was -3.33 in assay [14]; -4.54 in assay [15]; -3.68 in [16]; -2.09 (inactive) in assay [17]; -1.16 in [18]; -1.32 in assay [19]. Further, the z-score in assay [20] was -0.3 (inactive). In [2], this compound displayed a composite z-score of 0.145.
